In paper PMC11062922 (Nature Chemical Biology, 2023):
Like-named read-outs stand apart in the source and are kept apart here.

What was measured:
Parameters in all cases: species or system human, MV4-11 + K-562 + COLO205 + SK-N-BE2 + OVCAR-8
[1] = tested on: MAP2K2; conditions: read-out: apparent Kd, compound concentrations: 100 nM and 1000 nM (sheet 'Samples'), n = 1
[2] = tested on: LIMK2; conditions: read-out: apparent Kd, n = 1
[3] = tested on: CDK1; conditions: read-out: apparent Kd, n = 1
[4] = tested on: CDK2; conditions: read-out: apparent Kd, n = 1
[5] = tested on: CDK5; conditions: read-out: apparent Kd, n = 1
[6] = tested on: TESK1; conditions: read-out: apparent Kd, compound concentrations: 100 nM and 1000 nM (sheet 'Samples'), n = 1
[7] = tested on: IRAK3; conditions: read-out: apparent Kd, n = 1
[8] = tested on: PTK2B; conditions: read-out: apparent Kd, n = 1
[9] = tested on: PTK2; conditions: read-out: apparent Kd, n = 1
[10] = tested on: ADCK1; conditions: read-out: apparent Kd, n = 1
[11] = tested on: MTOR; conditions: read-out: apparent Kd; compound concentrations:100 nM and 1000 nM (sheet 'Samples'); n = 1
[12] = tested on: ADRBK1; conditions: read-out: apparent Kd, n = 1
[13] = tested on: PIK3CA; conditions: read-out: apparent Kd, n = 1
[14] = tested on: COX5A; conditions: read-out: apparent Kd, n = 1
[15] = tested on: DCTPP1; conditions: read-out: apparent Kd; compound concentrations:100 nM and 1000 nM (sheet 'Samples'); n = 1
[16] = tested on: STK3; conditions: read-out: apparent Kd, n = 1
[17] = tested on: ACAD8; conditions: read-out: apparent Kd, compound concentrations: 100 nM and 1000 nM (sheet 'Samples'), n = 1
[18] = tested on: STK26; conditions: read-out: apparent Kd, n = 1
[19] = tested on: TNIK; conditions: read-out: apparent Kd; compound concentrations: 100 nM and 1000 nM (sheet 'Samples'), CATDS: 2.6108076869188701E-2; n = 1
[20] = compound concentrations:100 nM and 1000 nM (sheet 'Samples')

Compound `N#Cc1cnc2cc(-c3cnc(CNCCN4CCOCC4)s3)ccc2c1Nc1ccc(Oc2ccccc2)cc1` [GW664114X] has a potency estimated from few doses ([1]; CATDS: 6.4354786580358606E-2) of 0.499 µM.

With `CC(=O)N1CCN(c2ccc(Nc3nccc(-c4sc(C(C)C)nc4-c4cccc(NS(=O)(=O)c5cccc(Cl)c5)c4)n3)cn2)CC1` [GSK1660437A] the potency estimated from few doses ([2]; compound concentrations: 100 nM and 1000 nM (sheet 'Samples'), CATDS: 4.7315516345464E-2) was 0.946 µM.

Work on `CC(C)c1nc(-c2cccc(NS(=O)(=O)c3c(F)cccc3F)c2)c(-c2ccnc(Nc3ccc(N4CCOCC4)nc3)n2)s1.Cl` [GSK1723980B] yielded a potency estimated from few doses ([3]; compound concentrations: 100 nM and 1000 nM (sheet 'Samples'), CATDS: 1.4820123571840101E-2) of 1.58 µM, a potency estimated from few doses ([4]; compound concentrations: 100 nM and 1000 nM (sheet 'Samples'), CATDS: 1.87425082345213E-2) of 0.614 µM and a potency estimated from few doses ([5]; compound concentrations: 100 nM and 1000 nM (sheet 'Samples'), CATDS: 2.2922403030908301E-2) of 0.35 µM. For the same compound, the potency estimated from few doses ([2]; compound concentrations: 100 nM and 1000 nM (sheet 'Samples'), CATDS: 2.58899611952562E-2) was 0.263 µM and the potency estimated from few doses ([6]; CATDS: 3.6756821103285202E-2) was 0.132 µM.

With `CNC(=O)c1ccccc1Nc1nc(Nc2cccc(CS(C)(=O)=O)c2)ncc1C.O=CO` [GSK1520489A] the potency estimated from few doses ([7]; compound concentrations: 100 nM and 1000 nM (sheet 'Samples'), CATDS: 6.3642542209879499E-2) was 0.0162 µM, the potency estimated from few doses ([8]; compound concentrations: 100 nM and 1000 nM (sheet 'Samples'), CATDS: 2.8071916989063601E-2) was 0.0655 µM and the potency estimated from few doses ([9]; compound concentrations: 100 nM and 1000 nM (sheet 'Samples'), CATDS: 4.2767285410469903E-2) was 0.0302 µM.

Compound `CC(C)c1nc(-c2ccc(F)c(NS(=O)(=O)c3c(F)cccc3F)c2)c(-c2ccnc(Nc3ccc(N4CCOCC4)nc3)n2)s1` [GSK1804250A] has a potency estimated from few doses [2, 20] of 0.478 µM.

Work on `Nc1nc(N)c2nc(-c3ccccc3)[nH]c2n1` [SKF-12778] yielded a potency estimated from few doses [10, 20] of 1.2 µM and a potency estimated from few doses [11] of 0.4 µM.

`CC(=O)N1CCN(c2ccc(Nc3nccc(-c4sc(C(C)C)nc4-c4cccc(NS(=O)(=O)c5ccccc5)c4)n3)cn2)CC1` [GSK1645872A] was tested, and the potency estimated from few doses ([12]; compound concentrations: 100 nM and 1000 nM (sheet 'Samples'), CATDS: 2.7359704437324502E-2) was 0.943 µM, the potency estimated from few doses ([4]; compound concentrations: 100 nM and 1000 nM (sheet 'Samples'), CATDS: 2.76064563935246E-2) was 0.919 µM and the potency estimated from few doses ([5]; compound concentrations: 100 nM and 1000 nM (sheet 'Samples'), CATDS: 3.88696390995786E-2) was 0.42 µM. The potency estimated from few doses ([2]; compound concentrations: 100 nM and 1000 nM (sheet 'Samples'), CATDS: 4.5143474402307197E-2) was 0.319 µM.

Compound `CNc1nccc(-c2c(-c3ccc(F)cc3)ncn2C2CCN(C)CC2)n1` [SB-222903] has a potency estimated from few doses [11] of 0.295 µM.

With `Cl.Cn1c(=O)c(Cc2ccc(F)cc2F)cc2cnc(NC3CCOCC3)nc21` [RO3308757-001] the potency estimated from few doses [8, 20] was 0.456 µM and the potency estimated from few doses [9, 20] was 0.474 µM.

In the case of `Cc1cc(O)cc(C)c1/C=C/c1cncc(-c2nn[nH]n2)c1.Cl` [GW441806A], the potency estimated from few doses ([13]; compound concentrations: 100 nM and 1000 nM (sheet 'Samples'), CATDS: 8.3670028423682499E-2) is reported as 0.256 µM and the potency estimated from few doses ([6]; CATDS: 4.6291633424982298E-2) is reported as 1.29 µM.

Work on `O=S(=O)(c1ccc(-c2ccnc3[nH]ccc23)cc1)N1CCCC1` [GSK846226A] yielded a potency estimated from few doses [14, 20] of 0.848 µM and a potency estimated from few doses [15] of 2.15 µM.

Work on `Cn1cc(-c2cnc(N)c3c(-c4ccc5c(c4)CCN5C(=O)Cc4ccccc4)csc23)cn1` [GSK2593074A] yielded a potency estimated from few doses [16, 20] of 1.89 µM.

With `COc1ccc(Nc2nccc(N3CCC(NC(=O)Nc4cccc(OC)c4)C3)n2)cc1` (stereo not shown) [GSK1379742A] the potency estimated from few doses ([17]; CATDS: 0.11167502777980801) was 2.09 µM, the potency estimated from few doses ([3]; compound concentrations: 100 nM and 1000 nM (sheet 'Samples'), CATDS: 0.12045824140997501) was 1.77 µM and the potency estimated from few doses ([1]; CATDS: 0.114470387989454) was 1.98 µM.

Work on `CS(=O)(=O)c1ccc(-c2nc3n(c2-c2ccncc2)CCC3)cc1` [SKF-105942] yielded a potency estimated from few doses ([17]; CATDS: 0.13672361229607899) of 1.4 µM.

With `NS(=O)(=O)c1cccc(-c2ccc3nccc(-c4cccc(S(N)(=O)=O)c4)c3c2)c1` [GW867253X] the potency estimated from few doses ([17]; CATDS: 0.48469015722886899) was 2.11 µM and the potency estimated from few doses ([12]; compound concentrations: 100 nM and 1000 nM (sheet 'Samples'), CATDS: 0.51630856929824398) was 1.86 µM.

`Clc1ccc(-c2nn3ncccc3c2-c2ccnc(Nc3ccccc3)n2)cc1` [GW829055X] gave a potency estimated from few doses ([17]; CATDS: 3.9352617982793499E-2) of 1.22 µM, a potency estimated from few doses ([10]; compound concentrations: 100 nM and 1000 nM (sheet 'Samples'), CATDS: 3.6697893678181097E-2) of 1.43 µM and a potency estimated from few doses ([12]; compound concentrations: 100 nM and 1000 nM (sheet 'Samples'), CATDS: 3.1852234097214598E-2) of 2.08 µM. The potency estimated from few doses ([1]; CATDS: 3.8918058303858701E-2) was 1.25 µM and the potency estimated from few doses ([16]; compound concentrations: 100 nM and 1000 nM (sheet 'Samples'), CATDS: 3.09457854656708E-2) was 2.27 µM.

`Fc1cccc(COc2ccc(Nc3ncncc3C#Cc3ccccc3)cc2Cl)c1` [GW651576X] gave a potency estimated from few doses ([17]; CATDS: 5.0604868868818903E-2) of 1.74 µM, a potency estimated from few doses ([1]; CATDS: 5.7439305981691703E-2) of 1.35 µM and a potency estimated from few doses ([18]; compound concentrations: 100 nM and 1000 nM (sheet 'Samples'), CATDS: 5.7539827795964102E-2) of 1.35 µM.

With `Cc1ccc(NC(=O)Nc2ccccc2)cc1-c1ccc(C(=O)Nc2ccncc2)cc1` [GSK1398471A] the potency estimated from few doses ([17]; CATDS: 9.6825044114723993E-2) was 2.18 µM.

Compound `COc1cc(N2CCN(C(C)C)CC2)ccc1Nc1nc(Nc2cccc(F)c2C(=O)O)c2cc[nH]c2n1` [GSK1819799A] has a potency estimated from few doses ([8]; compound concentrations: 100 nM and 1000 nM (sheet 'Samples'), CATDS: 7.8469335656757594E-2) of 0.466 µM and a potency estimated from few doses ([9]; compound concentrations: 100 nM and 1000 nM (sheet 'Samples'), CATDS: 7.4046545419842305E-2) of 0.522 µM.

`COc1ccc(C2=C(c3cn(C)c4ccccc34)C(=O)NC2=O)cc1OC` [RO3206363-000] gave a potency estimated from few doses ([18]; compound concentrations: 100 nM and 1000 nM (sheet 'Samples'), CATDS: 3.3943818014748203E-2) of 1.45 µM.

With `COc1ccc(-c2nn3ncccc3c2-c2ccnc(Nc3ccc4c(c3)OCCO4)n2)cc1` [GW827106X] the potency estimated from few doses ([13]; compound concentrations: 100 nM and 1000 nM (sheet 'Samples'), CATDS: 0.187165726463497) was 0.172 µM.

`Cc1[nH]nc2c1N=C(c1ccccc1Cl)c1cc([N+](=O)[O-])ccc1N2` [RO0274406-000] showed a potency estimated from few doses ([14]; compound concentrations: 100 nM and 1000 nM (sheet 'Samples'), CATDS: 8.1877347137814999E-2) of 0.832 µM.

`Fc1ccc(-c2ncn(C3CCNCC3)c2-c2ccnc(Oc3ccc4c(c3)OCO4)n2)cc1` [SB-250715] showed a potency estimated from few doses [10, 20] of 1.85 µM and a potency estimated from few doses [12, 20] of 2.15 µM.

Compound `Cc1ccc(-n2nc(C(C)(C)C)cc2NC(=O)Nc2ccc(OCCN3CCOCC3)cc2)cc1` [BIRB0876BS] has a potency estimated from few doses [14, 20] of 0.963 µM.

`NC(=O)c1cccnc1COc1cc(-c2ccc(N3CCOCC3)nc2)cc2ncccc12` [BI01125081] showed a potency estimated from few doses [15] of 1.97 µM and a potency estimated from few doses [7, 20] of 0.577 µM.

`COc1ccc(C2=NC(c3ccc(Cl)cc3F)C(C(=O)Nc3ccc4[nH]ncc4c3)=C(C)N2)cn1.O=C(O)C(F)(F)F` (stereo not shown) [GSK534913A] showed a potency estimated from few doses [12, 20] of 0.895 µM.

In the case of `COc1cc(F)c(F)c(F)c1C(=O)c1cnc(NC2CCN(S(C)(=O)=O)CC2)nc1N` [RO4600703-000], the potency estimated from few doses [3, 20] is reported as 0.368 µM, the potency estimated from few doses [4, 20] is reported as 0.0902 µM and the potency estimated from few doses [5, 20] is reported as 0.138 µM.

For `Nc1c(C(=O)c2ccccc2)cnn1-c1ccc(F)cc1` [RO1151246-000], the potency estimated from few doses [3, 20] was 1.88 µM and the potency estimated from few doses [18, 20] was 1.89 µM.

In the case of `COc1ccc(C2=C(Nc3cccc(O)c3)C(=O)NC2=O)cc1` [SB-390766], the potency estimated from few doses [13, 20] is reported as 0.115 µM.

`Nc1nccc(-c2c(-c3ccc(F)cc3)ncn2C2CCC(O)CC2)n1` (stereo not shown) [SB-223133] showed a potency estimated from few doses [19] of 1.25 µM.
